Screening data: PubChem BioAssay, National Center for Advancing Translational Sciences (NCATS)
This excerpt belongs to a sample that is enriched for hits.
IkB sig inh: inhibitors of IkB signaling in ABC-DLBCL cells; ABC-DLBCL IkBa-CBG/CBR dual luciferase ratio, 4 h; response scale: scaled: untreated 0%, proteasome inhibitor 100%; Potency, µM (titrated, usually from 57.1 µM), without a hit: at the top dose IkBa stabilization activation; 110,000 compounds, 0.04% hits; AID 445; active = well fitted curve in the direction sought with a large enough effect in the signal ratio, not every such curve was filed as active; inconclusive = small, poorly fitted or top-dose-only effect, or a change in a side signal; the % refers to the signal ratio;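 also: potency is read from the fitted curve at half-maximal effect; the direction sought is a rising ratio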
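Curves were fitted separately to fusion (green), unfused (red) and ratio luminescence, then classed by r2, magnitude and activity. Cells: OCI-Ly3, 4 h compound plus doxycycline at 37C; 10 uM MG-132 defined full response.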
Luciferase inh: inhibitors of firefly luciferase. Potency, µM (doses to about 57.1 µM), without a hit: top-dose activity change, negative = inhibition, actives largely listed as inhibitors. purified firefly luciferase, luminescence, 8 min. P08659. 72,000 compounds, 2.2% hits; also: potency is read from the fitted curve at half-maximal effect; % is scaled to controls: 0 for no effect and ±100 for the full control effect; nearly all actives have a fitted effect of over 40% in size
Target sequence (P08659 whole entry, looked up): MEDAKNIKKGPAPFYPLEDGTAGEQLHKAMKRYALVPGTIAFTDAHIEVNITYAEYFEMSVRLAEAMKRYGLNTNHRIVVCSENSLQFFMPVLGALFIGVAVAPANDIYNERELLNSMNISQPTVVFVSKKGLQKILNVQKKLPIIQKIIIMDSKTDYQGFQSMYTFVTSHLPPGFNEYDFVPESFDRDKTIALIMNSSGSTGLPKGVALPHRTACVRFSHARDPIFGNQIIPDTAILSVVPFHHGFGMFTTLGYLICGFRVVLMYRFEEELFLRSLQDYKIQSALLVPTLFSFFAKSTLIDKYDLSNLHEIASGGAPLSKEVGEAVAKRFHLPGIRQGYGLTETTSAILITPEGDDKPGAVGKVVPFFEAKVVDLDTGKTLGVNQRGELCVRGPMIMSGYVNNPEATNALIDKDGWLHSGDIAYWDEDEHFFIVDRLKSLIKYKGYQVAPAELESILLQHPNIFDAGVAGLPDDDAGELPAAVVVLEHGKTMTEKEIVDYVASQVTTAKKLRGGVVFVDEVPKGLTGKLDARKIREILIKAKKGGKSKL
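Inhibition of light generation by firefly luciferase from ATP and luciferin was profiled with concentration-response curves per sample, ATP held at 10 uM within the enzyme's linear range. Plates were read by luminescence after an 8-minute ambient incubation.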
IMPase inh: IMPase inhibition in cells; P97697; CHO-M1 cells, IP1 accumulation, HTRF TR-FRET ratio; inhibition (IP1 accumulation), % at 46.1 µM; 120,000 tested, under 10 active; active = well fitted curve in the direction sought with a large enough effect in the signal ratio, not every such curve was filed as active; inconclusive = small, poorly fitted or top-dose-only effect, or a change in a side signal; inactive = no such curve, though single readings can be large or run the other way; the % refers to the signal ratio;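 also: cells stimulated with carbachol in lithium chloride buffer; plate controls were DMSO basal wells for no effect and reference inhibitor wells for full effect; higher means more IMPase inhibition seen as more IP1 and lower FRET ratio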
Target sequence (P97697 whole entry, looked up): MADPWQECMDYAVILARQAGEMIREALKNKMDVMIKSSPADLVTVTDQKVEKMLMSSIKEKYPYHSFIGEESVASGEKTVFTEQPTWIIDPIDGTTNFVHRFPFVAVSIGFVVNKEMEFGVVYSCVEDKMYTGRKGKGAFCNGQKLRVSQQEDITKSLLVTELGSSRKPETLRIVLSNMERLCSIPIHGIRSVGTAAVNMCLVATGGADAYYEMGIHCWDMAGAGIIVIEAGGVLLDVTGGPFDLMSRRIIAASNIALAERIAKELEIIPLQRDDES
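CHO-M1, 2000 cells/well, cultured 16–30 h; cpd up to 46 uM; carbachol (50 uM solution, stimulation buffer w/ 50 mM LiCl, pH 7.4), 30 min 37C; IP-One TR-FRET, 10 min RT; Ex 320/Em 665, 620; Hill-fit AC50.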
Hsp90 Hop PPI: changes Hsp90-Hop TPR2A binding signal, up or down; AID 595; AlphaScreen TPR2A-His6 binding biotin-Hsp90 C-terminal peptide; Potency, µM (top dose mostly 57 µM), inactives show top-dose activity change, negative = inhibition; 71,000 compounds, 0.44% hits; active = well fitted curve in either direction with a large enough effect; inconclusive = small, poorly fitted or top-dose-only effect, or another doubt; also: potency is read from the fitted curve at half-maximal effect; % is scaled to controls: 0 for no effect and ±100 for the full control effect
p53ts 39C kill: kills p53ts cells at the nonpermissive temperature | H1299-p53A138V viability at 39C, ATP luminescence, 24 h | Potency, µM (titrated, usually from 46.1 µM), for the others: top-dose activity change, negative = cell killing, actives largely listed as cytotoxic | 130,000 compounds, 1.5% hits; also: potency is read from the fitted curve at half-maximal effect; % is scaled to controls: 0 for no effect and ±100 for the full control effect; nearly all actives have a fitted effect of over 55% in size
p53ts 32C kill: p53ts cell cytotoxicity, permissive temperature; H1299-p53A138V at 32C, ATP luminescence viability, 24 h; Potency, µM (titrated, usually from 46.1 µM), without a hit: at the highest dose activity change, negative = cytotoxicity, actives largely listed as cytotoxic; 130,000 compounds, 0.93% hits; AID 924;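 also: potency is read from the fitted curve at half-maximal effect; 0% = DMSO and -100% = full killing by reference compound; nearly all actives have a fitted effect of over 55% in size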
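ATP-content luminescence (ATPlite) read-out after 24 h compound exposure at 32C in H1299-p53A138V cells (600/well). Tested up to 46 uM. Normalized to DMSO (0%) and 100 uM tamoxifen (100% killing); Hill-fit AC50.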
Active calls of the source: *; u = inconclusive; x = no result given; [ ] = dose if it differs, or a comment. Unless noted, calls follow the shape of the dose curve; as a rule, active = well fitted curve in the direction sought with a large enough effect; inconclusive = small, poorly fitted or top-dose-only effect, or another doubt; inactive = no such curve, though single readings can be large; an effect the other way counts as inactive or inconclusive.

SMILES	IkB sig inh	Luciferase inh	IMPase inh	Hsp90 Hop PPI	p53ts 39C kill	p53ts 32C kill
CCN(CC)CCn1c(=N)n(CCOc2ccccc2Cl)c2ccccc21	u	x	-8.7	x	10µM*	u
O=C(NCCc1ccccc1Cl)c1ccc(Cn2c(=O)c3cccn3c3cccnc32)cc1	4.6%	x	x	x	u	10µM*
Cc1ccccc1NS(=O)(=O)c1ccc2[nH]c3c(c2c1)CCCCC3	u	x	x	x	25.1µM*	9.0%
CCOc1ccc(NC(=O)Cn2c(=O)n(Cc3ccccc3)c(=O)c3sc4ccccc4c32)cc1	-1.6%	x	x	x	-14.7%	-4.7%
Cc1cc(C)c2c(CC(=O)Nc3ccc(S(=O)(=O)N4CCCC(C)C4)cc3)coc2c1 (stereo not given)	u	x	x	x	-7.5%	13.1%
Cc1cc(C)cc(NC(=O)CSc2oc(-c3ccccc3)nc2S(=O)(=O)c2ccccc2)c1	u	x	x	x	u	-16.9%
COc1cccc(-c2nccc(NCc3ccccc3)n2)c1	-1.2%[11.4 µM]	-20.5%[2.29 µM]	x	25.4%	12.6µM*	20µM*
Cc1sc(NC(=O)c2cccs2)c(C(N)=O)c1C	-0.7%	12.6µM*	4.1	0.7%	u	u
S=C(c1ccc(-c2cc(Cl)ccc2Cl)o1)N1CCOCC1	x	x	1.8	x	-3.1%	-10.2%
CCOC(=O)c1ccc(CC(=O)c2ccc(O)cc2O)o1	x	x	1.6	x	x	x
O=C(COc1ncnc2ccccc12)c1ccc2c(c1)OCCO2	4.3%	12.6µM*	-0.7	0.5%	u	u
CC(C)Cc1cc(C(=O)Nc2ccc3c(c2)OCO3)no1	7.0%	7.94µM*	-0.1	-2.4%[2.3 µM]	u	u
CS(=O)(=O)c1oc(-c2ccc(F)cc2)nc1S(=O)(=O)c1ccc(Cl)cc1	u	x	x	x	3.98µM*	12.6µM*
CN1CCN(Cn2cc(/C=C/C(=O)c3ccccc3)c3ccccc32)CC1	x	x	5.2	x	x	x
COC(=O)CC(=O)CSc1nc2c(cc1C#N)CCCCC2	-0.3%	12.6µM*	-6.4	-0.6%	u	u
O=C(CC(=O)c1ccccc1)Nc1ccc2c(c1)OCCO2	u	20µM*	1.0	-2.9%	u	u
Cc1cc(OCCCSc2nc(-c3ccc(C(C)(C)C)cc3)nc3cc(=O)[nH]n23)ccc1Cl	3.6%	x	x	x	15.8µM*	29.7%
COc1ccc(S(=O)(=O)n2c(CCN3CCOCC3)nc3ccccc32)cc1	-0.5%	-2.4%	19.2	-1.3%	-6.1%	2.4%
COc1ccc(OC)cc1	-1.5%	x	x	-1.5%	-16.5%	11.1%[1.84 µM]
C=C(CO)C1Cc2c(ccc3c2OC2COc4cc(OC)c(OC)cc4C2C3=O)O1 (stereo not given)	x	x	13.6	x	-13.8%	-10.6%
Cc1ccc(C)c(NC(=O)CCCN2C(=O)C(c3ccccc3)Oc3cccnc32)c1 (stereo not given)	0.0%	x	x	x	-21.0%	-7.7%
CCOC(=O)c1c(NC(=O)c2cccs2)sc(CC)c1-c1cccs1	x	x	-2.4	x	x	x
COc1ccccc1NC(=O)C1CCN(C(=O)c2sc3nc[nH]c(=O)c3c2C)CC1	-2.4%	x	x	x	-28.9%	5.6%
COc1ccc2nc3sc(C(=O)Nc4cc(Cl)c(OC)cc4OC)cc3cc2c1	u	x	u	x	6.31µM*	u
Cc1ccccc1Nc1nnc(-c2ccc(C)c(S(=O)(=O)N3CCCCC3)c2)c2ccccc12	2.6%	x	u	x	-21.9%	21.6%
SMILES	IkB sig inh	Luciferase inh	IMPase inh	Hsp90 Hop PPI	p53ts 39C kill	p53ts 32C kill
CCCN(C(=O)c1cc2c(s1)-c1ccccc1OC2)c1ccccc1F	u	x	x	x	-11.0%	17.5%
COc1cccc(-c2nc(SCc3ccc(C)cc3)n3[nH]c(=O)cc3n2)c1	-2.5%	x	x	x	12.6µM*	-1.4%
O=C(Nc1ccc2nc(SCC(=O)N3CCCC3)sc2c1)c1cccc(F)c1	u	x	x	x	-21.4%	-10.5%
COc1cccc2sc(Nc3nnc(-c4ccccc4Cl)o3)nc12	u	15.8µM*	-10.3	5.4%	12.6µM*	u
O=C1c2ccccc2-c2onc3c(N4CCN(C5CCCCC5)CC4)cc(NCCO)c1c23	u	x	x	x	-5.0%	-6.8%
O=C(CC1(O)C(=O)N(CCc2ccccc2)c2ccc(Br)cc21)c1ccccc1O (stereo not given)	u	x	-4.1	x	20µM*	-0.4%
CN(C)c1cccc(-c2nnc(SCCCC#N)o2)c1	3.2%	15.8µM*	-2.6	-3.5%	u	u
C=CCNc1nc(N)c(C(=O)Nc2cc(C)on2)s1	0.9%	20µM*	8.0	-5.1%	u	u
Cc1cc(C)cc(N2CCn3c2nc2c3c(=O)n(Cc3c(F)cccc3Cl)c(=O)n2C)c1	2.0%	x	x	x	-19.4%	-4.4%
CCOC(=O)c1cnc(SCc2ccccc2)nc1N	-2.6%	15.8µM*	-6.4	12.1%	-14.6%	-13.8%
O=C1c2sc3nc4ccccc4n3c2C(=O)N1c1ccccc1Cl	u	-6.2%	-9.9	-0.9%	-12.2%	-2.0%
C=Cc1ccc(Cn2c(C(=O)O)c(CNCCc3ccccc3)c3ccc(C)cc32)cc1	u	x	x	x	u	38.4%
CSc1ccc(/C=C/c2nc3ccccc3n2S(=O)(=O)c2ccc(Br)cc2)cc1	u	x	x	x	1.12µM*	3.16µM*
Nc1nc2ccc(N3CCOCC3)cc2s1	-2.3%	15.8µM*	27.8	-7.7%	3.98µM*	3.98µM*
O=C(Nc1cnc2ccccc2c1)N1CCOCC1	1.7%	-7.2%	2.3	-10.2%	-5.6%	-16.3%
O=C(Nc1ccc(Cl)cc1)C1CCN(c2nc3ccccc3n3cccc23)CC1	2.1%	x	x	x	u	-3.5%
O=C(c1cc(-c2ccc(Cl)cc2Cl)on1)N1CCOCC1	3.0%	7.94µM*	-5.1	-2.0%	10µM*	3.16µM*
CC(C)(C(=O)O)c1ccc([C@@H](O)CCCN2CCC(C(O)(c3ccccc3)c3ccccc3)CC2)cc1	-1.5%	0.8%	x	-1.9%	x	x
CCc1nnc(SCC(=O)Nc2ccc(Cl)cc2F)c2cc3occc3n12	u	x	x	x	-7.8%	-3.2%
CC(=NCc1ccco1)c1c(C)[nH]n(-c2nc3ccccc3s2)c1=O	u	2µM*	-0.6	-4.7%	7.94µM*	u
CCc1cc2c(cc3c(=O)n(CC(=O)NC(C)C)nc(CC)n32)s1	-1.0%	x	x	x	-4.6%	0.1%
O=C(c1noc2c1CCCCC2)N1CCN(c2cccc(C(F)(F)F)c2)CC1	-1.0%	x	x	x	-20.5%	-6.4%
COc1ccc(C(=O)/C=C/c2cn(CC(O)CN(CC(C)C)CC(C)C)c3ccccc23)cc1 (stereo not given)	-0.5%	x	x	x	-13.7%	-6.4%
CN(C)CCNC(=O)c1ccc(-n2c(=O)c(=O)[nH]c3ccccc32)cc1	x	x	x	x	-3.9%	-2.1%
COc1ccc(NC(=O)c2cc3ccccn3n2)cc1	u	6.31µM*	8.4	-3.4%	7.94µM*	10µM*
CCCC(=O)Nc1ccc(-c2nc3cc(C)ccc3o2)cc1	u	3.98µM*	6.8	-0.8%	-26.7%	u
